The subject of the assay is lanierone-responsive B-neuron OSN class (ItypOR36). The experiment in a line: net action potential response of lanierone B-neuron (blank-subtracted) (spikes/s (Hz)); higher = stronger excitation. As to conditions: 10 µg on filter paper, neuron: B neuron (small spike amplitude). The protocol:
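Single sensillum recordings from antennal olfactory sensilla of live adult Ips typographus. Each compound was 10 µg in paraffin oil, delivered as a 0.5 s puff. Net response = spikes in the first 0.5 s of response minus the 0.5 s pre-stimulus count, doubled to give Hz, with blank response subtracted. Values are for the small-spike lanierone-responsive B-neuron (putatively expressing ItypOR36), recorded in sensilla co-housing the A-neuron class; N = 1-4, averaged.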

Where [1] appears, read: co-localized A-neuron class: (4S)-cis-verbenol.
Where [2] appears, read: co-localized A-neuron class: (5S,7S)-trans-conophthorin.
Where [3] appears, read: co-localized A-neuron class: (+)-isopinocamphone.
Setting [4] is: co-localized A-neuron class: (+)-trans-4-thujanol.
Where [5] appears, read: co-localized A-neuron class: ipsdienol.
The mark [6] stands for this setting: co-localized A-neuron class: myrcene.
[7] abbreviates: co-localized A-neuron class: p-cymene.

Molecules are shown by their SMILES. ± gives the standard deviation of the averaged measurements.

As to `CC1=CCC2CC1C2(C)C` (stereo not drawn) [(-)-α-Pinene], the “net action potential response” value was -6 ± 4 under setting [1]; -1.33 ± 2.3 under setting [2]; 2 ± 2 under setting [3]; 0 ± 5.7 under setting [4]; -1.33 ± 4.2 under setting [5]; 2 under setting [6]. For the same compound, the “net action potential response” value under setting [7] was -5.33 ± 4.6.
As to `C[C@H]1C(=O)C[C@H]2C[C@@H]1C2(C)C` [(-)-Pinocamphone], the “net action potential response” value is, setting by setting: under setting [1], -2 ± 2; under setting [2], -4 ± 8.7; under setting [3], -1.33 ± 1.1; under setting [4], 1 ± 3.8; under setting [5], 0 ± 6; under setting [6], 4. Moreover, under setting [7], the “net action potential response” value is -2 ± 3.5.
`CCC1CCC2(CCCO2)O1` (racemic) [(±)-Chalcogran]: the “net action potential response” value by setting is: under setting [1], -1.33 ± 5.8; under setting [2], -4 ± 5.3; under setting [3], -1.33 ± 2.3; under setting [4], -1.5 ± 3.4; under setting [5], -0.667 ± 1.1; under setting [6], -8. Further, under setting [7], the “net action potential response” value was -2.67 ± 2.3.
Turning to `CCC/C=C\CO`, the “net action potential response” value is 2 ± 11 under setting [1]; 2 ± 5.3 under setting [2]; -7.33 ± 4.6 under setting [3]; 2 ± 3.6 under setting [4]; 0.667 ± 3.1 under setting [5]; 6 under setting [6]. Also, the “net action potential response” value under setting [7] was determined as 2.67 ± 4.2.
With `CCC/C=C/C=O` [(E)-hex-2-enal], the “net action potential response” value is -2.67 ± 18 under setting [1]; 0 ± 2 under setting [2]; -2.67 ± 3.1 under setting [3]; -1.5 ± 3.4 under setting [4]; 0.667 ± 1.1 under setting [5]; -6 under setting [6]. The “net action potential response” value under setting [7] is -2 ± 8.5.
As for `C=CC(C)(C)O` [2-Methyl-3-buten-2-ol], the “net action potential response” value reads like this: under setting [1], -4.67 ± 5; under setting [2], -4.67 ± 7; under setting [3], 2 ± 2; under setting [4], -3.5 ± 7.2; under setting [5], 3.33 ± 11; under setting [6], 4. Also, under setting [7], the “net action potential response” value was -6 ± 2.8.

These data come from the supplement of paper PMC11577813, “Eurasian spruce bark beetle detects lanierone using a highly expressed specialist odorant receptor, present in several functional sensillum types” (BMC Biology, 2024).
